# Reference: PubChem BioAssay
# Active and inactive are the calls of the source. Unless noted, the rule behind the calls is not given here.
# Columns and labels:
# [1] = system: Wnt5a (protein binding on small-molecule microarray); test: Wnt5a binders on small-molecule microarray, primary screen, biophysical, 635/667 nm fluorescence (AID 1142); details: 635 nm fluorescence, higher = more signal;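 note: fluorescence read at 667 nm with signal to noise per printed feature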
# [2] = cell viability in Huh7 cells, primary screen, cytotoxicity control for HCV replication inhibitor project, CellTiter-Glo luminescence, basal, 48 h (AID 1143); details: Huh7 HCV replicon, higher = more signal, called active from +8 up or from −8 down;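 note: Huh7 hepatoma cells carrying a hepatitis C replication reporter with no stimulus; test concentration not given here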
# [3] = P. aeruginosa biofilm formation inhibitors, primary screen, PAO1 strain, BacTiter-Glo luminescence, LB-PBS (AID 1144); details: 12 h, higher = more signal
# [4] = CREB reporter modulators without forskolin, primary screen, cell-based, PC12, CRE-LacZ reporter, unstimulated (AID 1145); details: no forskolin, luminescence, 4.5 h, higher = more signal, called active from +8 up or from −8 down
# [5] = CREB reporter modulators under forskolin, primary screen, cell-based, PC12, CRE-LacZ reporter, forskolin-stimulated (AID 1146); details: luminescence, 4.5 h, higher = more signal, called active from +8 up or from −8 down;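 note: PC12 cells with 6xCRE LacZ reporter stimulated by forskolin 10 µM; beta-galactosidase reporter signal reflecting CREB driven transcription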
# [6] = target: Streptavidin (Streptomyces avidinii) (UniProt P22629); test: streptavidin binders on small-molecule microarray, primary screen, artefact control for SMM compound annotation, biophysical, 635/667 nm fluorescence (AID 1147); details: streptavidin binding, higher = more signal;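 note: signal reflects streptavidin binding to arrayed compounds as a control protein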
# [7] = small-molecule binders of probe aInhba, primary screen, biochemical, small-molecule microarray, 635/667 nm fluorescence (AID 1148); details: higher = more signal;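 note: score merges 667nm spot fluorescence with signal-to-noise for antibody binding to printed compounds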
# Torsin-1A (Homo sapiens) [8] = target: Torsin-1A (Homo sapiens) (UniProt O14656); test: torsin A binders from cell lysate, primary screen, small-molecule microarray, wild-type, 635/667 nm (AID 1149); details: COS7 hTOR1A-WT lysate, 635 nm fluorescence, higher = more signal
# Torsin-1A (Homo sapiens) [9] = target: Torsin-1A (Homo sapiens) (UniProt O14656); test: small-molecule binders of mutant TOR1A in lysate, primary screen, cell lysate, small-molecule microarray, COS7 lysate, 635/667 nm fluorescence (AID 1150); details: COS7 hTOR1A mutant lysate, 635 nm fluorescence, higher = more signal;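 note: score pools 667 nm emission and signal to noise measuring lysate protein binding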
# [10] = system: Sonic hedgehog protein (Shh); test: small-molecule binders of Shh protein, primary screen, biochemical, small-molecule microarray, 635/667 nm fluorescence (AID 1151); details: small-molecule microarray binding, 635 nm fluorescence; higher = more signal;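 note: Shh protein binding to compounds spotted on small-molecule microarray slides; score combines spot fluorescence intensity with signal-to-noise across triplicate slides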
# Streptavidin (Streptomyces avidinii), sequence (P22629 whole entry, looked up): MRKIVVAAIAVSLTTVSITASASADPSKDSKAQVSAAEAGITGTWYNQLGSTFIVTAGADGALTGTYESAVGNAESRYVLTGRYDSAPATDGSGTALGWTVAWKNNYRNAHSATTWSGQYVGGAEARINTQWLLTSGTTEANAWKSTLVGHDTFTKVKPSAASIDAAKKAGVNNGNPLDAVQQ
# Torsin-1A (Homo sapiens), sequence (O14656 whole entry, looked up): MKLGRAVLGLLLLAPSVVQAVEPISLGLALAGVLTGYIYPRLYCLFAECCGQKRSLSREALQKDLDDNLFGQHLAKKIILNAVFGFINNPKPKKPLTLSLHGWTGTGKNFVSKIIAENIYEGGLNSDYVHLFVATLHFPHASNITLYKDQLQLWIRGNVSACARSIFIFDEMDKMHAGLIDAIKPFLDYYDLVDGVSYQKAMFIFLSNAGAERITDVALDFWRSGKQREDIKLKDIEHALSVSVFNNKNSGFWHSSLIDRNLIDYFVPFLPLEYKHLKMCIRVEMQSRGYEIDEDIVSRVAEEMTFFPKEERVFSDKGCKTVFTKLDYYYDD
SMILES,composite z-score [1],z-score [2],z-score [3],z-score [4],z-score [5],composite z-score [6],composite z-score [7],composite z-score (Torsin-1A (Homo sapiens) [8]),composite z-score (Torsin-1A (Homo sapiens) [9]),composite z-score [10]
CCCNC(=O)OC[C@H]1O[C@H](CCON=Cc2ccc(C(=O)N3[C@H](c4ccc(C)cc4)[C@@H](C)CC[C@H]3C(=O)OC)cc2)C=C[C@@H]1Oc1ccc(OC)cc1,0.157,-1.73 (inactive),0.0699 (inactive),2.55 (inactive),1.16 (inactive),0.0335,-0.105,0.436,0.853,0.396
O=C1CCCC=C1C(CCc1ccccc1)OC(=O)c1ccc(Br)cc1 (stereo not given),-0.223,-3.61 (inactive),0.96 (inactive),0.111 (inactive),0.171 (inactive),0.0598,-0.218,-0.249,0.0696,-0.115
O=c1n(Cc2cc3c(cc2Cl)OCO3)c(=O)n2n1CC[C@@H]1C(=NOC[C@@H](O)COCc3ccco3)[C@H]3O[C@H]3[C@@H](O)[C@@H]12,0.127,0.376 (inactive),-1.11 (inactive),0.975 (inactive),0.819 (inactive),1.02,0.0084,0.365,0.156,0.344
CON=CC[C@@H]1C=C[C@H](OC(C)=O)[C@@H](COC(C)=O)O1,0.474,0.544 (inactive),0.667 (inactive),-0.403 (inactive),0.46 (inactive),-0.0091,0.102,0.611,0.592,0.783
CO[C@H]1COC(=O)[C@@H]2CCCN2C(=O)CC=C[C@@H](C)[C@H](OC)COC(=O)[C@@H](OCc2ccccc2)C=C[C@@H]1C,-0.0628,-3.36 (inactive),-0.576 (inactive),1.15 (inactive),-0.166 (inactive),-0.0601,-0.407,1.32,0.855,1.89
CO[C@H]1COC(=O)[C@@H](C)COC(=O)[C@H](C)NC(=O)CC=C[C@H]1C,0.0392,-0.378 (inactive),0.371 (inactive),-0.115 (inactive),-0.959 (inactive),-0.639,-0.176,1.15,0.991,1.6
COc1cccc([C@H]2Oc3ccc(OC)cc3C(=NOC[C@@H](O)[C@H]3O[C@@H]4OC(C)(C)O[C@@H]4[C@H]3O)[C@@H]2O)c1,0.205,-2.83 (inactive),1.12 (inactive),2.02 (inactive),0.0487 (inactive),-0.311,-0.105,0.0929,0.339,0.303
CCOC(=O)NN=C1C[C@@H](O)[C@@H](O)[C@@H]2[C@@H]3C(=O)N(C(C)(C)C)C(=O)[C@@H]3CC[C@H]12,0.138,-0.0395 (inactive),0.655 (inactive),-0.295 (inactive),0.269 (inactive),0.344,0.0427,0.446,0.307,0.187
CON=Cc1ccc(C(=O)N2[C@H](c3ccc(C)cc3)[C@@H](C)CC[C@H]2C(=O)OC)cc1,-0.0731,-1.63 (inactive),-0.183 (inactive),0.336 (inactive),-0.158 (inactive),0.651,0.0398,0.144,0.568,0.441
CC[C@@H](c1ccccc1)n1c(=O)n2n(c1=O)[C@H]1[C@H](O)[C@@H]3O[C@@H]3C(=NOC[C@@H](O)COCc3ccco3)[C@H]1CC2,0.112,0.456 (inactive),0.232 (inactive),0.704 (inactive),0.427 (inactive),-0.715,-0.257,-0.354,-0.517,1.07
C[C@H]1Cc2c(COc3ccccc3)nc3c(c2CO1)CN(CCOc1ccccc1)CC3,0.0543,-0.491 (inactive),-1.96 (inactive),3.54 (inactive),-0.632 (inactive),0.426,-0.157,0.53,0.217,1.21
CO[C@@H]1COC(=O)CC=C[C@@H](C)[C@@H]2C=C[C@H](O)[C@@H](COC(=O)CC=C[C@H]1C)O2,-0.186,-0.256 (inactive),0.177 (inactive),0.877 (inactive),-0.0355 (inactive),-0.0274,-0.255,2.58,1.72,2.13
COc1cccc([C@H]2Oc3ccc(OC)cc3C(=NOC[C@@H](C)[C@H](OCc3ccccc3)C(C)C)[C@@H]2O)c1,0.276,-0.324 (inactive),0.508 (inactive),0.666 (inactive),0.649 (inactive),-0.234,-0.106,0.577,0.83,0.115
COC(=O)[C@@H]1CC[C@H](C)[C@@H](c2ccc(C)cc2)N1C(=O)c1ccc(C=NO[C@H](C)c2cn([C@H](CO)Cc3ccccc3)nn2)cc1,0.247,-0.63 (inactive),0.0292 (inactive),8.24 (active),0.371 (inactive),0.0407,0.288,0.278,0.277,0.682
O=C1[C@H]2[C@H]3[C@H](O)[C@H](O)CC(=NOCc4ccccc4)[C@@H]3CC[C@H]2C(=O)N1Cc1ccc2c(c1)OCO2,0.0098,0.445 (inactive),-0.312 (inactive),0.0664 (inactive),-0.174 (inactive),0.193,-0.101,0.537,-0.0537,0.643
C=CC1=C[C@H](O)[C@@H]2O[C@@H]2C12OCCCO2,0.398,0.17 (inactive),0.658 (inactive),-0.0732 (inactive),0.197 (inactive),0.281,-0.0695,0.468,0.752,-0.262
Cc1ccc(S(=O)(=O)N[C@H]2COC(=O)CC=C[C@@H](C)COC(=O)CC=C[C@@H]2C)cc1,-0.0032,0.319 (inactive),-0.748 (inactive),-0.0223 (inactive),0.113 (inactive),0.407,-0.0645,0.346,-0.534,1.92
O=C1[C@H]2[C@H]3[C@H](O)[C@H](O)CC(=NOC[C@@H](O)COCc4ccco4)[C@@H]3CC[C@H]2C(=O)N1C[C@@H]1CCCO1,0.149,0.0304 (inactive),0.835 (inactive),-0.207 (inactive),-0.0793 (inactive),-0.0625,-0.263,3.22,3.3,1.59
C=CC[C@@H]1C=C[C@H](ON=C(C)CCC(=O)OC[C@H]2O[C@H](c3ccccc3)C=C[C@@H]2Oc2ccc(OC)cc2)[C@@H](CO)O1,-0.278,-1.08 (inactive),-0.743 (inactive),-0.24 (inactive),-0.24 (inactive),-0.586,-0.128,-0.957,-0.587,-0.317
C#CCCCON=C1C[C@@H](O)[C@@H](O)[C@@H]2[C@@H]3C(=O)N(Cc4ccccc4)C(=O)[C@@H]3CC[C@@H]12,0.087,-0.0439 (inactive),0.943 (inactive),-0.476 (inactive),0.174 (inactive),-0.382,-0.0675,0.103,0.0159,-0.523
COC(=O)[C@H](C)NC(=O)CCC1CC(OC(=O)NCCc2ccc(F)cc2)CC2(CCCC(COC(=O)NCc3cccc(C(F)(F)F)c3)O2)O1 (stereo not given in full),0.116,-0.382 (inactive),0.198 (inactive),0.0178 (inactive),0.144 (inactive),0.213,-0.242,0.818,0.0548,1.09
CCC=CCCC(OC(=O)c1ccc(Br)cc1)C1=CCCCC1=O (stereo not given),-0.0451,-1.29 (inactive),1.45 (inactive),-0.158 (inactive),3.09 (inactive),0.148,-0.195,1.08,1.87,1.46
CCOC(=O)[C@H](CC(C)C)NC(=O)CCC1CC(OC(=O)NCc2cccc3ccccc23)CC2(CCCC(COC(=O)NCCOc3ccccc3)O2)O1 (stereo not given in full),0.746,-0.248 (inactive),-0.477 (inactive),-0.526 (inactive),-0.519 (inactive),0.628,0.0248,0.236,0.117,0.805
CO[C@H]1COC(=O)[C@H](C)NC(=O)[C@@H](C)COC(=O)[C@H]2CCCN2C(=O)CC=C[C@H]1C,0.139,0.191 (inactive),-0.312 (inactive),-0.906 (inactive),-0.432 (inactive),-0.323,-0.121,-0.0249,0.182,1.4
CCCNC(=O)OC[C@H]1O[C@H](CCON=C(C)CCN2CCCc3nc(C)c(C)cc32)C=C[C@@H]1Oc1ccc(OC)cc1,0.146,-2.37 (inactive),-0.489 (inactive),2.72 (inactive),0.367 (inactive),0.668,0.0028,0.182,-0.0347,0.368
CO[C@@H]1COC(=O)[C@@H]2CCCN2C(=O)[C@@H](C)COC(=O)CC=C[C@H]1C,0.667,-0.193 (inactive),-1.09 (inactive),1.03 (inactive),0.828 (inactive),0.119,-0.0427,0.826,0.962,0.895
C#CCCCON=C1C[C@@H](O)[C@@H](O)[C@@H]2[C@@H]3C(=O)N(c4ccc(F)cc4F)C(=O)[C@@H]3CC[C@@H]12,0.09,-0.459 (inactive),0.589 (inactive),-0.564 (inactive),-0.392 (inactive),-0.091,-0.213,0.061,0.0576,0.351
O=C1C[C@@H](O)[C@@H](O)[C@@H]2[C@@H]3C(=O)N(C[C@@H]4CCCO4)C(=O)[C@@H]3CC[C@H]12,0.288,0.114 (inactive),0.54 (inactive),0.517 (inactive),-0.105 (inactive),0.168,-0.128,0.34,0.068,0.46
CO[C@@H]1COC(=O)[C@H](CCSC)NC(=O)CC=C[C@@H](C)COC(=O)[C@H](C)NC(=O)CC=C[C@H]1C,0.312,0.208 (inactive),0.0303 (inactive),1.97 (inactive),-0.306 (inactive),-0.793,-0.103,1.49,0.152,1.46
